Assay results published in PubChem BioAssay AID588707 (Southern Research Specialized Biocontainment Screening …, 2011).
Records with an inconclusive call do not appear. A number with no mark means an inactive call.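 The calls were made as follows: active = viability below 80% at one or more tested concentrations, flagged as toxic; inconclusive = replicate runs disagree on whether the viability criterion is met; inactive = viability at or above 80% at every dose.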

Assay: Vero E6 cell cytotoxicity, dose response, cytotoxicity control for P. falciparum PFM17LAP inhibitor project, M17 leucyl aminopeptidase campaign (AID 588707)
Details: CellTiter-Glo luminescence, 72 h; series mostly up to 50 µM; viability: at the top concentration

Structure (SMILES) | viability
CC(C)C[C@H](N)C(=O)NO | 110%
Cc1cc(SCC(=O)Nc2ccccc2C(=O)O)nc2ccccc12 | 88.5%
Cc1cc(=O)[nH]c(SCC(=O)Nc2ccccc2)n1 | 94.7%
COC(=O)c1c(NC(=O)C2CCCCC2C(=O)O)sc2c1CCC(c1ccccc1)C2 (configuration not stated) | 81.5%
COc1ccc(-c2nnc(NC(=O)C3CC(C)=C(C)CC3C(=O)O)s2)cc1 (configuration not stated) | 92.6%
COC(=O)c1ccccc1NC(=O)c1cc2cc3ccc(C)cc3nc2s1 | 92.9% [at 25 µM]
O=C(CSc1ccccc1)Nc1cccc2c1C(=O)NC2=O | 87.4%
COc1cc(NC(=O)CSc2ccccc2)c(C(=O)O)cc1OC | 105%
CC1=C(C)CC(C(=O)Nc2nc(-c3cc(C)ccc3C)c(C)s2)C(C(=O)O)C1 (configuration not stated) | 89%
COC(=O)c1ccccc1NC(=O)c1ccc2c(Cl)c3c(nc2c1)CCC3 | 94.4% [at 25 µM]
COC(=O)c1c(NC(=O)C2CC=CCC2C(=O)O)sc(C)c1-c1ccc(C)cc1 (configuration not stated) | 93.1%
O=C(CSc1nccc(=O)[nH]1)Nc1ccc(N2CCOCC2)cc1 | 109%
O=C(Nc1ccc(Cl)cc1)Nc1ccccc1C(=O)O | 82.2%
COC(=O)c1cc(OC)c(OC)cc1NC(=O)c1sc2nc(C)ccc2c1N | 92.5%
O=C(O)c1ccccc1C(=O)Nc1nc2c(s1)CCCC2 | 96.9%
O=C(CSc1nc(O)cc(=O)[nH]1)Nc1ccccc1 | 90.7%
NC(N)=NCCC[C@H](N)C(=O)NO | 107%
COC(=O)c1c(NC(=O)c2ccccc2C(=O)O)sc2c1CCCC2 | 87.6%
O=C(CSc1nccc(=O)[nH]1)Nc1ccc(Oc2ccccc2)cc1 | 80%
O=C1OCCC1Sc1nnc(NC2CCCCC2)s1 (configuration not stated) | 95.9%
N[C@@H](Cc1c[nH]c2ccccc12)C(=O)NO | 104%
Cc1ccc(NC(=O)CSc2nc(O)cc(=O)n2Cc2ccccc2)cc1 | 94.2%
